{"source": "PubChem BioAssay (NCATS)", "key": {"[1]": {"test": "qHTS assay for small molecule agonists of retinoid X receptor alpha signaling (AID 588544; calls by dose curve)", "details": "HEK293T RXRa-UAS-bla, beta-lactamase reporter, 18 h; 530 nm emission"}, "[2]": {"biological_target": "Retinoic acid receptor RXR-alpha (Homo sapiens) (UniProt P19793)", "sequence (P19793 whole entry, looked up)": "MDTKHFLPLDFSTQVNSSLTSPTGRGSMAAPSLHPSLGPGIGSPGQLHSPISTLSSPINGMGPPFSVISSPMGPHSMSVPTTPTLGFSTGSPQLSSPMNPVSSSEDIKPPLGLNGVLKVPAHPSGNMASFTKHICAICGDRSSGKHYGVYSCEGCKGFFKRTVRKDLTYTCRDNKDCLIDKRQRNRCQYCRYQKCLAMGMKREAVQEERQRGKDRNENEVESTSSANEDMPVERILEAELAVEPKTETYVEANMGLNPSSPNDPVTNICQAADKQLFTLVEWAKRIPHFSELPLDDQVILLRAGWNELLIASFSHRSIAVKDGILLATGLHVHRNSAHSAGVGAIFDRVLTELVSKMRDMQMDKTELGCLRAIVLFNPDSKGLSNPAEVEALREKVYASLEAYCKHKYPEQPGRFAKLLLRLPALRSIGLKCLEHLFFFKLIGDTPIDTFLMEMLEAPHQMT", "test": "qHTS assay for small molecule agonists of retinoid X receptor alpha signaling (AID 588544)", "details": "HEK293T RXRa-UAS-bla, beta-lactamase reporter, 18 h; series mostly up to 76.7 µM"}, "[3]": {"test": "qHTS assay for small molecule antagonists of retinoid X receptor alpha signaling (AID 588546)", "details": "HEK293T RXRa-UAS-bla, beta-lactamase ratio, antagonist mode; measured here: W530 green channel, cytotoxicity proxy", "procedure,_shortened": "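Beta-lactamase reporter inhibition, read as CCF4 fluorescence ratio (ex 405, em 460/530 nm) after 2 h at RT. HEK293T UAS-bla cells, 2500/well, were stimulated with 9-cis-RA at 500 or 100 nM final alongside test compound for 18 h at 37 C.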"}, "[4]": {"biological_target": "Thyroid hormone receptor beta (Homo sapiens) (UniProt P10828)", "sequence (P10828 whole entry, looked up)": "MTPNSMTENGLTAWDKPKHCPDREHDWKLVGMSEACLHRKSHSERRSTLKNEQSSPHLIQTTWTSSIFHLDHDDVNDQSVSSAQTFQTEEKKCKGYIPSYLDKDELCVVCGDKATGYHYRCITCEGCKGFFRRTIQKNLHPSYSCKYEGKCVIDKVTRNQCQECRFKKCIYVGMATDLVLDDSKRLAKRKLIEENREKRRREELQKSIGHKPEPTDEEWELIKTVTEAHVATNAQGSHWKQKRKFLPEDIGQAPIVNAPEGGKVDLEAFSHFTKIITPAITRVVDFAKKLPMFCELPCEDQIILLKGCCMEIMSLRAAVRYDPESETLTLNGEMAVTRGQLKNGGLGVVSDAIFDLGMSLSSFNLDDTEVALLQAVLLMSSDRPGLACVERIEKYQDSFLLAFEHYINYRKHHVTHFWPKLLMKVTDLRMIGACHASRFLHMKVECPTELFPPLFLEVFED", "test": "qHTS assay for small molecule antagonists of thyroid hormone receptor beta signaling (AID 588547; active means well fitted inhibition curve with a large enough effect in the signal ratio, with a control signal flat, not every such curve was filed as active; the % refers to the signal ratio)", "details": "TR-UAS-bla HEK293, beta-lactamase ratio, antagonist mode, 18 h", "procedure,_shortened": "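Inhibition of T3-driven (0.4nM final) beta-lactamase reporter activity was measured over 0.59 nM to 92 uM compound after 18 h at 37 C. The cells were GripTite HEK293 TR-UAS-bla in charcoal/dextran-stripped serum, with CCF4 ratio read-out and IC50 from Hill fits.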"}, "[5]": {"biological_target": "Voltage-gated inwardly rectifying potassium channel KCNH2 (Homo sapiens) (UniProt Q12809)", "sequence (Q12809 whole entry, looked up)": "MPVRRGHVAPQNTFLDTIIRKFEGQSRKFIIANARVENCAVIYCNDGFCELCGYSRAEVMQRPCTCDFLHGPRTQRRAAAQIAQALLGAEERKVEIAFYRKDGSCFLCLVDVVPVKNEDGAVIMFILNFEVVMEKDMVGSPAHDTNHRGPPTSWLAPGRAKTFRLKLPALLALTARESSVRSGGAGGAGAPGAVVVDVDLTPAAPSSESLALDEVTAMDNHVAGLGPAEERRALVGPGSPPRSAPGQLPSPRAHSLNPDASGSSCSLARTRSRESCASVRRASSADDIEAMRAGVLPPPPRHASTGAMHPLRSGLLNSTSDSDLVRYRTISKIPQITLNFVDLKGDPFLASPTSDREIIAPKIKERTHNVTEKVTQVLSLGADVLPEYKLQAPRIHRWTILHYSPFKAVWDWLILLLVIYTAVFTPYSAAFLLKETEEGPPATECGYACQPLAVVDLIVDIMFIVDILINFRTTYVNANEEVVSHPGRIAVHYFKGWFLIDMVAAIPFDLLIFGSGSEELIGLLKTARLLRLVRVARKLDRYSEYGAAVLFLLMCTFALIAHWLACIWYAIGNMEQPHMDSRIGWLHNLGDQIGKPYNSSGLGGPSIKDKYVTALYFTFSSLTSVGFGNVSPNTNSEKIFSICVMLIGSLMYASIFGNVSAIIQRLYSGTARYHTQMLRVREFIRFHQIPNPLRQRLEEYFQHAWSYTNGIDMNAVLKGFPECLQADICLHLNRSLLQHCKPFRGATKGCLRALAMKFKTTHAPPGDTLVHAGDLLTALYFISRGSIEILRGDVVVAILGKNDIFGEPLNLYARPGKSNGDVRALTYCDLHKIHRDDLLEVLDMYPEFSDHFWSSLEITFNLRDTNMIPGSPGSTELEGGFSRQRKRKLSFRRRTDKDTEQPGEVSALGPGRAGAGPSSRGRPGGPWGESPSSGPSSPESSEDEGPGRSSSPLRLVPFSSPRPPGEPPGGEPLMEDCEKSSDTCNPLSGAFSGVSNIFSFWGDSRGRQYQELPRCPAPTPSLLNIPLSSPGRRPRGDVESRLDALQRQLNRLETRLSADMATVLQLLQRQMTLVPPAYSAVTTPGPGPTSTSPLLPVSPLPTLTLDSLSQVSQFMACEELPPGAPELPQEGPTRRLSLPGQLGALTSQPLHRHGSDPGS", "test": "qHTS Assay for Small Molecule Inhibitors of the Human hERG Channel Activity (AID 588834);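 further: lower thallium flux fluorescence means stronger hERG block; nearly all actives have a fitted effect of over 50% in size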; further: potency means the concentration at half of the fitted maximal effect", "details": "U2OS BacMam hERG, FluxOR thallium flux fluorescence; series mostly up to 46.1 µM", "procedure,_shortened": "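Concentration-response qHTS measuring drop in thallium-sensitive dye signal. U2OS cells carrying BacMam hERG; compound exposure ~10 min, then stimulation buffer and 2 min read at 1 sec intervals.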"}, "[6]": {"test": "S16 Schwann cell viability assay (CellTiter-Glo assay) (AID 624031);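 further: native untransfected S16 rat Schwann cells; cellular ATP luminescence as a viability measure; nearly all actives have a fitted effect of over 70% in size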", "details": "S16 rat Schwann cells viability, 24 h; series mostly up to 57.5 µM", "procedure,_shortened": "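Concentration-effect curves come from CellTiter-Glo luminescence of S16 rat Schwann cells after 24 h compound exposure. Each reading was normalized to DMSO wells (0%) and wells without cells, and curves were ranked by r2 and response magnitude.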"}, "[7]": {"test": "S16 Schwann cell PMP22 intronic element beta-lactamase assay (AID 624044; calls by dose curve; further: nearly all actives have a fitted effect of over 15% in size; further: potency means the concentration at half of the fitted maximal effect)", "details": "S16 rat Schwann cells, PMP22 element beta-lactamase FRET, 24 h; series mostly up to 38.3 µM", "procedure,_shortened": "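Rat S16 Schwann cells with beta-Lac driven by a PMP22 intronic element, compound-treated 24 h at 37 °C. LiveBLAzer FRET B/G read: 460 nm normalized to potassium clavulanate vs DMSO; 535 nm FRET as viability; concentration-effect curves classified.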"}, "[8]": {"biological_target": "Thyroid hormone receptor beta (Homo sapiens) (UniProt P10828)", "test": "qHTS assay for small molecule agonists of thyroid hormone receptor beta signaling (AID 588545; calls by dose curve)", "details": "TR-UAS-bla GripTite HEK 293, beta-lactamase ratio, agonist mode, 18 h, percent of T3 response, DMSO as zero; series mostly up to 76.7 µM", "procedure,_shortened": "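Stimulation of a TR-driven beta-lactamase reporter was quantified in GripTite HEK 293 cells. Compound series ran for 18 hrs; curves were normalized to T3 and DMSO controls and fitted to yield EC50.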"}, "[9]": {"biological_target": "Luciferin 4-monooxygenase (Photinus pyralis) (UniProt P08659)", "sequence (P08659 whole entry, looked up)": "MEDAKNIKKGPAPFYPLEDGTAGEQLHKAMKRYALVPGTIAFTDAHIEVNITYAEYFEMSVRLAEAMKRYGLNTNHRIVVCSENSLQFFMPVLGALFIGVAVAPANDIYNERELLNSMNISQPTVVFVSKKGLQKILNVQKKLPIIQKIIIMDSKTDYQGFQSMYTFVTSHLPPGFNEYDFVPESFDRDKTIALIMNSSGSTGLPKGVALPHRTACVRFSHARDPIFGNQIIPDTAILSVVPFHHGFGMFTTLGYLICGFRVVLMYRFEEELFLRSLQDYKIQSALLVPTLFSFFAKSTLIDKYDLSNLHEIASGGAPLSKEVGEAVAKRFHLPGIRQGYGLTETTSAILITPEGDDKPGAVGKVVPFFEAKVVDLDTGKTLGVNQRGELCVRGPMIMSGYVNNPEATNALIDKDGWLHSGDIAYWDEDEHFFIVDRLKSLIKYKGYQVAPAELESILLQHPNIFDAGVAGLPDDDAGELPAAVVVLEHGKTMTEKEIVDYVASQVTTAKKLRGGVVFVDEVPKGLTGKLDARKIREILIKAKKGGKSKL", "test": "Biochemical firefly luciferase enzyme assay for NPC (AID 624030);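 further: purified P. pyralis luciferase at 10 nM with luciferin and ATP substrate; nearly all actives have a fitted effect of over 70% in size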", "details": "purified P. pyralis luciferase, luminescence, 5 min; series mostly up to 58.6 µM", "procedure,_shortened": "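Direct inhibition of firefly luciferase enzyme (10 nM final, 50 mM Tris Acetate) assessed by luminescence within 5 minutes. Percent activity scaled between DMSO and PTC124 positive control, with concentration-effect curves classified by fit quality and response.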"}}, "note": "“And” between values parts separate entries of the source, which are not always exact repeats. Equal values may be shown once. Inconclusive results are not listed. Where a call stands in place of a potency, no number is given. The source made the active and inactive calls. Unless noted, the call rests on the fitted dose curve; in most records, active means well fitted curve in the direction sought with a large enough effect; inconclusive means small, poorly fitted or top-dose-only effect, or another doubt; inactive means no such curve, though single readings can be large; an effect the other way counts as inactive or inconclusive.", "data": [{"smiles": "[Cl][In]([Cl])[Cl]", "values": [{"measurement": "max response", "setting": "[1]", "value": -5.94, "unit": "%"}, {"measurement": "outcome", "setting": "[2]", "value": "inactive"}, {"measurement": "max response", "setting": "[3]", "value": -2.25, "unit": "%"}, {"measurement": "activity change % (negative = inhibition)", "setting": "[4]", "value": "2% (inactive)"}, {"measurement": "Potency", "setting": "[5]", "value": "inactive"}, {"measurement": "Potency", "setting": "[6]", "value": "inactive"}, {"measurement": "Potency", "setting": "[7]", "value": "inactive"}]}, {"smiles": "COC(=O)C1=C(C)NC(C)=C(C(=O)OC)C1c1ccccc1[N+](=O)[O-]", "values": [{"measurement": "outcome", "setting": "[8]", "value": "inactive"}, {"measurement": "max response", "setting": "[3]", "value": 8.81, "unit": "%"}, {"measurement": "activity change % (negative = inhibition)", "setting": "[4]", "value": "-6% (inactive)"}, {"measurement": "Potency", "setting": "[9]", "value": "inactive"}, {"measurement": "Potency", "setting": "[6]", "value": "inactive"}, {"measurement": "Potency", "setting": "[7]", "value": "inactive"}]}, {"smiles": "CC1(C)[C@@H]2CC[C@@]1(C)C(=O)C2", "values": [{"measurement": "max response", "setting": "[1]", "value": -8.55, "unit": "%"}, {"measurement": "outcome", "setting": "[2]", "value": "inactive"}, {"measurement": "outcome", "setting": "[8]", "value": "inactive"}, {"measurement": "max response", "setting": "[3]", "value": 1.15, "unit": "%"}, {"measurement": "activity change % (negative = inhibition)", "setting": "[4]", "value": "-4.32% (inactive)"}, {"measurement": "Potency", "setting": "[5]", "value": "inactive"}, {"measurement": "Potency", "setting": "[9]", "value": "inactive"}, {"measurement": "Potency", "setting": "[6]", "value": "inactive"}, {"measurement": "Potency", "setting": "[7]", "value": "9.99 µM (active)"}]}, {"smiles": "CC1(C)S[C@@H]2[C@H](NC(=O)Cc3ccccc3)C(=O)N2[C@H]1C(=O)O", "note": "(tested in a mixture with another compound)", "values": [{"measurement": "Potency", "setting": "[5]", "value": "inactive"}]}, {"smiles": "NC(=O)c1ncn([C@@H]2O[C@H](CO)[C@@H](O)[C@H]2O)c1N", "values": [{"measurement": "Potency", "setting": "[5]", "value": "inactive"}]}, {"smiles": "CC(C)(C)c1onc(OCP(=O)(O)O)c1CC(N)C(=O)O", "note": "(centres undefined)", "values": [{"measurement": "Potency", "setting": "[5]", "value": "inactive"}]}, {"smiles": "C[C@@H]1CC[C@@]2(OC1)O[C@H]1C[C@H]3[C@@H]4CC[C@H]5C[C@@H](O)CC[C@]5(C)[C@H]4CC(=O)[C@]3(C)[C@H]1[C@@H]2C", "values": [{"measurement": "Potency", "setting": "[5]", "value": "inactive"}]}, {"smiles": "N[C@@H](CSSC[C@H](N)C(=O)O)C(=O)O", "values": [{"measurement": "Potency", "setting": "[5]", "value": "inactive"}]}, {"smiles": "C=CCn1c(=O)n([C@@H]2O[C@H](CO)[C@@H](O)[C@H]2O)c2nc(N)[nH]c(=O)c21", "values": [{"measurement": "Potency", "setting": "[5]", "value": "inactive"}]}, {"smiles": "O=C(O)[C@H](O)c1ccccc1", "values": [{"measurement": "Potency", "setting": "[5]", "value": "inactive"}]}, {"smiles": "N[C@H]1C(O)O[C@H](CO)[C@@H](O)[C@@H]1O", "note": "(some centres undefined)", "values": [{"measurement": "Potency", "setting": "[5]", "value": "inactive"}]}, {"smiles": "[O-][n+]1cccc(CO)c1", "values": [{"measurement": "Potency", "setting": "[5]", "value": "inactive"}, {"measurement": "Potency", "setting": "[9]", "value": "inactive"}]}, {"smiles": "OC[C@H]1O[C@@H](O[C@@H]2[C@@H](CO)O[C@](O)(CO)[C@H]2O)[C@H](O)[C@@H](O)[C@H]1O", "values": [{"measurement": "Potency", "setting": "[5]", "value": "inactive"}]}, {"smiles": "C[C@@H](O)[C@H](N)C(=O)O", "values": [{"measurement": "Potency", "setting": "[5]", "value": "inactive"}]}, {"smiles": "CC(=O)OCC(=O)[C@@]1(O)CC[C@H]2[C@@H]3CCC4=CC(=O)CC[C@]4(C)[C@H]3C(=O)C[C@@]21C", "values": [{"measurement": "Potency", "setting": "[5]", "value": "inactive"}, {"measurement": "Potency", "setting": "[9]", "value": "inactive"}]}, {"smiles": "CS(=O)(=O)c1ccc([C@@H](O)[C@@H](CF)NC(=O)C(Cl)Cl)cc1", "values": [{"measurement": "Potency", "setting": "[5]", "value": "inactive"}]}, {"smiles": "CC(C)C(=O)c1c(C(C)C)nn2ccccc12", "values": [{"measurement": "Potency", "setting": "[5]", "value": "inactive"}, {"measurement": "Potency", "setting": "[9]", "value": "inactive"}]}, {"smiles": "CC1=C(C/C=C(\\C)CCC[C@H](C)CCC[C@H](C)CCCC(C)C)C(=O)c2ccccc2C1=O", "values": [{"measurement": "Potency", "setting": "[5]", "value": "inactive"}]}, {"smiles": "NC(N)=NCCC[C@H](N)C(=O)O", "values": [{"measurement": "Potency", "setting": "[5]", "value": "inactive"}]}, {"smiles": "c1ccc2c(CC3=NCCN3)cccc2c1", "values": [{"measurement": "Potency", "setting": "[5]", "value": "inactive"}, {"measurement": "Potency", "setting": "[9]", "value": "inactive"}]}, {"smiles": "CN1CCOC(c2ccccc2)c2ccccc2C1", "note": "(centres undefined)", "values": [{"measurement": "Potency", "setting": "[5]", "value": "inactive"}]}, {"smiles": "CC1CC(OC(=O)C(O)c2ccccc2)CC(C)(C)N1C", "note": "(centres undefined)", "values": [{"measurement": "Potency", "setting": "[5]", "value": "inactive"}]}, {"smiles": "OCC(CO)N[C@H]1C[C@](O)(CO)[C@@H](O)[C@H](O)[C@H]1O", "values": [{"measurement": "Potency", "setting": "[5]", "value": "inactive"}]}, {"smiles": "C[C@]12CC[C@@H]3c4ccc(O)cc4CC[C@H]3[C@@H]1CC[C@@H]2OC(=O)CCC1CCCC1", "values": [{"measurement": "Potency", "setting": "[5]", "value": "inactive"}]}, {"smiles": "CC[N+](CC)(CC)CCOc1ccc(/C=C/c2ccccc2)cc1", "values": [{"measurement": "Potency", "setting": "[5]", "value": "14.1 µM (active)"}, {"measurement": "Potency", "setting": "[9]", "value": "inactive"}]}, {"smiles": "O=c1[nH]c(=O)c2[nH]c(=O)[nH]c2[nH]1", "values": [{"measurement": "Potency", "setting": "[5]", "value": "inactive"}, {"measurement": "Potency", "setting": "[9]", "value": "inactive"}]}, {"smiles": "O=C1N=C(O)CN1/N=C/c1ccc(-c2ccc([N+](=O)[O-])cc2)o1", "values": [{"measurement": "Potency", "setting": "[5]", "value": "inactive"}]}, {"smiles": "C[C@H]1O[C@H](O[C@H]2[C@H](O)[C@@H](O)[C@@H](O[C@H]3[C@H](O)[C@@H](O)[C@H](O)O[C@@H]3CO)O[C@@H]2CO)[C@H](O)[C@@H](O)[C@@H]1N[C@H]1C=C(CO)[C@@H](O)[C@H](O)[C@H]1O", "values": [{"measurement": "Potency", "setting": "[5]", "value": "inactive"}]}, {"smiles": "C/C(=C(\\CCOP(=O)(O)O)SC(=O)c1ccccc1)N(C=O)Cc1cnc(C)nc1N", "values": [{"measurement": "Potency", "setting": "[5]", "value": "inactive"}]}, {"smiles": "Cc1ncc([N+](=O)[O-])n1CC(O)CCl", "note": "(centres undefined)", "values": [{"measurement": "Potency", "setting": "[5]", "value": "inactive"}]}, {"smiles": "CC1(C)Oc2ccc(C#N)cc2[C@@H](N2CCCC2=O)[C@@H]1O", "values": [{"measurement": "Potency", "setting": "[5]", "value": "inactive"}]}, {"smiles": "CN(N=O)C(=O)N[C@@H]1[C@@H](O)[C@H](O)[C@@H](CO)O[C@@H]1O", "values": [{"measurement": "Potency", "setting": "[5]", "value": "inactive"}]}, {"smiles": "CN(C)CCCO[C@@H]1[C@H]2OC(C)(C)O[C@H]2O[C@@H]1C(O)CO", "note": "(some centres undefined)", "values": [{"measurement": "Potency", "setting": "[5]", "value": "inactive"}]}, {"smiles": "CC(C(O)c1ccc(O)cc1)N1CCC(Cc2ccccc2)CC1", "note": "(centres undefined)", "values": [{"measurement": "Potency", "setting": "[5]", "value": "1.12 µM (active) and 501 nM (active)"}, {"measurement": "Potency", "setting": "[9]", "value": "inactive"}]}, {"smiles": "N[C@H](C(=O)O)c1ccc(O)cc1", "values": [{"measurement": "Potency", "setting": "[5]", "value": "inactive"}]}, {"smiles": "COc1ccc2cc1Oc1ccc(cc1)C[C@H]1c3c(cc4c(c3Oc3cc5c(cc3OC)CCN(C)[C@@H]5C2)OCO4)CCN1C", "values": [{"measurement": "Potency", "setting": "[5]", "value": "14.1 µM (active)"}]}, {"smiles": "CC1=C(CC(=O)O)c2cc(F)ccc2/C1=C\\c1ccc(S(C)(=O)=O)cc1", "values": [{"measurement": "Potency", "setting": "[5]", "value": "inactive"}, {"measurement": "Potency", "setting": "[9]", "value": "inactive"}]}]}
